Structures are written as SMILES. A number with no mark means an inactive call. The source made the active and inactive calls.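 Rule for the calls: active = normalized viability below 100% at a tested concentration; inactive = the rest.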

One assay can be described thus: ovarian cancer cell viability with rucaparib, profiling panel, oncology-focused library, rucaparib conditional (AID 1508598). To be noted: patient-derived ovarian cancer cells, CellTiter-Glo viability, 144 h; at 0.0781 µM; OCI-C5x cells; with rucaparib 10 µM; active compounds read low; 100% = cells with rucaparib alone.
Take `CC1(C)CNc2cc(NC(=O)c3cccnc3NCc3ccncc3)ccc21`: the viability is 119%.
Still for that read-out and setting: for `O=C(Nc1ccccc1-c1cn2c(CN3CCNCC3)csc2n1)c1cnc2ccccc2n1` the value was 113%.
Turning to `Cc1cnc(NC(=O)Nc2cc(Br)c(C)cc2OC[C@@H]2CNCCO2)cn1`, the viability was 102%.
Still for that read-out and setting: for `N#Cc1c(NC(=O)c2cccc3ccccc23)sc2c1CCCC2` the value was 118%; for `COc1ccc(-c2ccc3c(N4CCOC[C@@H]4C)nc(N4CCOC[C@@H]4C)nc3n2)cc1CO`, 71.2% (active); for `Nc1nc(Nc2ccc(S(N)(=O)=O)cc2)nn1C(=O)c1c(F)cccc1F`, 91.7% (active).
Still for that read-out and setting: the same measure for `Cc1ccc(F)c(NC(=O)Nc2ccc(-c3cccc4[nH]nc(N)c34)cc2)c1`: 111%; for `COc1ccc(-c2ccc3c(N4CCOCC4)nc(N4C[C@@H](C)O[C@@H](C)C4)nc3n2)cc1CO`: 122%; for `N#CCNC(=O)c1ccc(-c2ccnc(Nc3ccc(N4CCOCC4)cc3)n2)cc1`: 122%.
Still for that read-out and setting: the same measure for `COC(=O)c1ccc2c(C(=Nc3ccc(N(C)C(=O)CN4CCN(C)CC4)cc3)c3ccccc3)c(O)[nH]c2c1`: 116%; for `COc1cc2nccc(Oc3ccc(NC(=O)Nc4cc(C)on4)c(Cl)c3)c2cc1OC`: 113%.

The assay is the same for the next values; noted with them: patient-derived ovarian cancer cells, CellTiter-Glo viability, 144 h; at 0.0781 µM; OCI-C5x cells; without rucaparib; active compounds read low.
Consider `CC1(C)CNc2cc(NC(=O)c3cccnc3NCc3ccncc3)ccc21`, for which the viability was 141%.
Still for that read-out and setting: for `O=C(Nc1ccccc1-c1cn2c(CN3CCNCC3)csc2n1)c1cnc2ccccc2n1` the value was 110%.
The same measure, in the same setting: the same measure for `Cc1cnc(NC(=O)Nc2cc(Br)c(C)cc2OC[C@@H]2CNCCO2)cn1`: 117%.
The same measure, in the same setting: the same measure for `N#Cc1c(NC(=O)c2cccc3ccccc23)sc2c1CCCC2`: 109%.
Turning to `COc1ccc(-c2ccc3c(N4CCOC[C@@H]4C)nc(N4CCOC[C@@H]4C)nc3n2)cc1CO`, the viability is 55.7% (active).
Same read-out and setting: for `Nc1nc(Nc2ccc(S(N)(=O)=O)cc2)nn1C(=O)c1c(F)cccc1F` the value was 90.6% (active); for `Cc1ccc(F)c(NC(=O)Nc2ccc(-c3cccc4[nH]nc(N)c34)cc2)c1`, 110%.
The same measure, in the same setting: the same measure for `COc1ccc(-c2ccc3c(N4CCOCC4)nc(N4C[C@@H](C)O[C@@H](C)C4)nc3n2)cc1CO`: 125%; for `N#CCNC(=O)c1ccc(-c2ccnc(Nc3ccc(N4CCOCC4)cc3)n2)cc1`: 116%.
Same read-out and setting: the same measure for `COC(=O)c1ccc2c(C(=Nc3ccc(N(C)C(=O)CN4CCN(C)CC4)cc3)c3ccccc3)c(O)[nH]c2c1`: 116%; for `COc1cc2nccc(Oc3ccc(NC(=O)Nc4cc(C)on4)c(Cl)c3)c2cc1OC`: 88.6% (active).

Still in this assay, the particulars now being: patient-derived ovarian cancer cells, CellTiter-Glo viability, 144 h; at 0.0781 µM; OCI-P5x cells; with rucaparib 20 µM; active compounds read low; 100% = cells with rucaparib alone.
Turning to `CC1(C)CNc2cc(NC(=O)c3cccnc3NCc3ccncc3)ccc21`, the viability was 138%.
Still for that read-out and setting: the same measure for `O=C(Nc1ccccc1-c1cn2c(CN3CCNCC3)csc2n1)c1cnc2ccccc2n1`: 110%.
The same measure, in the same setting: for `Cc1cnc(NC(=O)Nc2cc(Br)c(C)cc2OC[C@@H]2CNCCO2)cn1` the value was 92.1% (active); for `N#Cc1c(NC(=O)c2cccc3ccccc23)sc2c1CCCC2`, 97.5% (active).
The same measure, in the same setting: the same measure for `COc1ccc(-c2ccc3c(N4CCOC[C@@H]4C)nc(N4CCOC[C@@H]4C)nc3n2)cc1CO`: 43.6% (active).
For the compound `Nc1nc(Nc2ccc(S(N)(=O)=O)cc2)nn1C(=O)c1c(F)cccc1F`, the viability was 87.9% (active).
The same measure, in the same setting: the same measure for `Cc1ccc(F)c(NC(=O)Nc2ccc(-c3cccc4[nH]nc(N)c34)cc2)c1`: 103%; for `COc1ccc(-c2ccc3c(N4CCOCC4)nc(N4C[C@@H](C)O[C@@H](C)C4)nc3n2)cc1CO`: 100%; for `N#CCNC(=O)c1ccc(-c2ccnc(Nc3ccc(N4CCOCC4)cc3)n2)cc1`: 96.9% (active).
Same read-out and setting: the same measure for `COC(=O)c1ccc2c(C(=Nc3ccc(N(C)C(=O)CN4CCN(C)CC4)cc3)c3ccccc3)c(O)[nH]c2c1`: 93% (active); for `COc1cc2nccc(Oc3ccc(NC(=O)Nc4cc(C)on4)c(Cl)c3)c2cc1OC`: 92.2% (active).

The same assay, now with this note: patient-derived ovarian cancer cells, CellTiter-Glo viability, 144 h; at 0.0781 µM; OCI-P5x cells; without rucaparib; active compounds read low.
For `CC1(C)CNc2cc(NC(=O)c3cccnc3NCc3ccncc3)ccc21`, the viability is 108%.
The same measure, in the same setting: the same measure for `O=C(Nc1ccccc1-c1cn2c(CN3CCNCC3)csc2n1)c1cnc2ccccc2n1`: 110%; for `Cc1cnc(NC(=O)Nc2cc(Br)c(C)cc2OC[C@@H]2CNCCO2)cn1`: 105%.
On the same count and under the same terms, for `N#Cc1c(NC(=O)c2cccc3ccccc23)sc2c1CCCC2` the value was 102%.
Still for that read-out and setting: the same measure for `COc1ccc(-c2ccc3c(N4CCOC[C@@H]4C)nc(N4CCOC[C@@H]4C)nc3n2)cc1CO`: 24.2% (active); for `Nc1nc(Nc2ccc(S(N)(=O)=O)cc2)nn1C(=O)c1c(F)cccc1F`: 84% (active).
As to `Cc1ccc(F)c(NC(=O)Nc2ccc(-c3cccc4[nH]nc(N)c34)cc2)c1`, the viability was 102%.
Take `COc1ccc(-c2ccc3c(N4CCOCC4)nc(N4C[C@@H](C)O[C@@H](C)C4)nc3n2)cc1CO`: the viability is 109%.
On the same count and under the same terms, the same measure for `N#CCNC(=O)c1ccc(-c2ccnc(Nc3ccc(N4CCOCC4)cc3)n2)cc1`: 92.3% (active); for `COC(=O)c1ccc2c(C(=Nc3ccc(N(C)C(=O)CN4CCN(C)CC4)cc3)c3ccccc3)c(O)[nH]c2c1`: 96.8% (active).
Take `COc1cc2nccc(Oc3ccc(NC(=O)Nc4cc(C)on4)c(Cl)c3)c2cc1OC`: the viability is 87.4% (active).
